The source of these data is PMC5540273 (PLoS ONE, 2017).

Each structure is given as a SMILES string.
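Further: KINOMEscan kinase panel screen.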

For one test, the system named is TESK1. Particulars: concentration: 1 μM,replicates: in singlicate; n = 1.
As for `CN1CCN(CCCNc2nccc(-c3c(-c4ccc(F)cc4)nn4cc(C(N)=O)ccc34)n2)CC1` [GW622475], the “%Inh” value turned out to be 23%.

As for `C[C@@H]1CNc2c(sc3ccc4nc(-c5ccc(O)cc5)ccc4c23)C(=O)N1`, the “%Inh” value is reported as 8%.

With `CCn1c(-c2nonc2N)nc2cncc(Br)c21` [SB-738004], the “%Inh” value was 19%.

Consider `C[C@@H]1CCN(C(=O)N2CCCC2)C[C@@H]1N(C)c1ncnc2[nH]ccc12`, for which the “%Inh” value is on record as 16%.

In the case of `CS(=O)c1ccc(-c2coc3ccc(-c4n[nH]c(=O)o4)cc23)cc1` (stereo not drawn), the “%Inh” value is 0%.

Regarding `CCn1c(-c2nonc2N)nc2cncc(CNC3CCNCC3)c21.Cl` [SB-747651], the “%Inh” value was 20%.

As for `C[C@@H](Oc1cc(-n2cnc3cc(-c4cnn(C)c4)ccc32)sc1C(N)=O)c1ccccc1Cl` [GSK580432], the “%Inh” value worked out at 37%.

On to `CN1CCN(CCNc2nc3cc(Oc4ccc(NC(=O)Nc5cc(C(F)(F)F)ccc5F)cc4)ccc3[nH]2)CC1.Cl.Cl` [GW768504], for which the “%Inh” value worked out at 0%.

With `CCNCC(Cc1ccccc1)NC(=O)c1cc(Br)c(-c2ccnc3[nH]ccc23)s1.Cl.Cl` (stereo not drawn) [GSK1383280], the “%Inh” value amounted to 24%.

`CCCC(=O)Nc1n[nH]c2ncccc12` [SB-601436]: the “%Inh” value is 5%.

In the case of `COc1cccc(C2=C(Nc3cccc(Cl)c3)C(=O)NC2=O)c1` [SB-341556], the “%Inh” value turned out to be 17%.

Turning to `C[C@@H]1CNc2c(sc3ccc4nc(-c5ccncc5)ccc4c23)C(=O)N1`, the “%Inh” value is on record as 0%.

Regarding `CC(=O)c1c(-c2ccncc2)[nH]c(-c2ccncc2)c1C` [GW493036], the “%Inh” value stood at 25%.

In the case of `CCN1CCN(CCCC(=O)Nc2n[nH]c3nc(-c4ccc(O)cc4)c(Br)cc23)CC1` [SB-731579], the “%Inh” value stood at 0%.

`O=c1[nH]cc(-c2ccc(O)cc2)c2sc(-c3ccncc3)cc12` [GSK1033723]: the “%Inh” value worked out at 0%.

Turning to `Nc1nccc(-c2ccc3c(N)n[nH]c3c2)n1` [GSK1034945], the “%Inh” value stood at 2%.

Regarding `COC(=O)c1cccc(NC(=O)NC2CCN(c3ccnc(NCc4ccc(F)cc4)n3)CC2)c1` [GSK1379860], the “%Inh” value was 16%.

Regarding `COc1cc2nccc(Nc3ccc(Oc4ccccc4)cc3)c2cc1OC.Cl` [GI261656], the “%Inh” value is on record as 5%.

Regarding `Cn1ccc2ncnc(Oc3ccc(NC(=O)Nc4cccc(C(F)(F)F)c4)c(Cl)c3)c21`, the “%Inh” value was 0%.

As for `CNC(=O)c1ccccc1Nc1nc(Nc2cccc(CS(C)(=O)=O)c2)ncc1C.O=CO` [GSK1520489], the “%Inh” value is 64%.

As for `Cc1cccc2c(-c3ccncc3)c(-c3ccc(F)cc3)nn12.Cl` [GW461487], the “%Inh” value is recorded as 0%.

On to `Cc1nnc(-c2ccc3occ(-c4ccc(S(C)=O)cc4)c3n2)o1` (stereo not drawn), for which the “%Inh” value was found to be 0%.

For `OCCn1cc(-c2cnc3nnn(Cc4ccc5ncccc5c4)c3n2)cn1`, the “%Inh” value amounted to 0%.

Turning to `COC(=O)c1cccc(NC(=O)NC2CCN(c3ccnc(Nc4cc(OC)c(OC)c(OC)c4)n3)C2)c1` (stereo not drawn) [GSK1379767], the “%Inh” value is given as 19%.

For `O=C(Nc1cccc(C(F)(F)F)c1)c1cccc(Oc2ccc3nccn3n2)c1`, the “%Inh” value worked out at 7%.

With `Cc1cccc(-c2nc(Nc3ccncc3)c3sccc3n2)n1` [GW869641], the “%Inh” value is listed as 10%.

Consider `COc1cc2ncn(-c3cc(OCC4CCCCC4)c(C(N)=O)s3)c2cc1OC` [GSK204559], for which the “%Inh” value is 18%.

For `Cn1cc(-c2cccc3c(N)c(C(N)=O)nnc23)cn1`, the “%Inh” value was 0%.

Take `NC(=O)Nc1sc(-c2ccc(F)cc2)cc1C(N)=O` [GW789449]: the “%Inh” value amounted to 24%.

As to `c1ccc(Oc2ccc(Nc3ccnc4ccc(-c5ccccn5)cc34)cc2)cc1` [GW407034], the “%Inh” value is 29%.

Regarding `Cn1ccc2ncnc(Oc3ccc(NC(=O)Nc4cnn(C(C)(C)C)c4)c(Cl)c3)c21`, the “%Inh” value came to 0%.

As to `Cc1ccc(Nc2ccnc(Nc3ccc4c(c3)CS(=O)(=O)C4)n2)cc1O.Cl` [GW579362], the “%Inh” value worked out at 53%.

On to `Cc1ccc(C(=O)Nc2ccc(Oc3ccc4nc(NC(=O)C5CC5)cn4c3)c(F)c2)c(=O)n1-c1ccccc1`, for which the “%Inh” value is recorded as 30%.

Take `CC(C(=O)NC1CCN(c2ccnc(Nc3ccc(F)cc3)n2)C1)c1ccc(Cl)cc1` (stereo not drawn) [GSK1379713]: the “%Inh” value was 26%.

Take `COC(=O)Nc1nc2cc(Oc3ccc(NC(=O)Nc4cc(C(F)(F)F)ccc4Cl)cc3)ccc2[nH]1.Cl` [GW697465]: the “%Inh” value came to 7%.

In the case of `CCOC(=O)N1CCC(n2cnc(-c3ccc(F)cc3)c2-c2ccnc(N)n2)CC1` [SB-219952], the “%Inh” value was 12%.

Consider `Cn1ccc2ncnc(Oc3ccc(NC(=O)Nc4cc(C(C)(C)C)on4)c(Cl)c3)c21`, for which the “%Inh” value came to 0%.

The next test has as its system TGFBR1. Particulars: concentration: 1 μM,replicates: in singlicate; n = 1.
Turning to `CN1CCN(CCCNc2nccc(-c3c(-c4ccc(F)cc4)nn4cc(C(N)=O)ccc34)n2)CC1` [GW622475], the “%Inh” value is on record as 92.3%.

Consider `C[C@@H]1CNc2c(sc3ccc4nc(-c5ccc(O)cc5)ccc4c23)C(=O)N1`, for which the “%Inh” value was found to be 1%.

For the compound `CCn1c(-c2nonc2N)nc2cncc(Br)c21` [SB-738004], the “%Inh” value amounted to 0%.

`C[C@@H]1CCN(C(=O)N2CCCC2)C[C@@H]1N(C)c1ncnc2[nH]ccc12`: the “%Inh” value was 0%.

For the compound `CS(=O)c1ccc(-c2coc3ccc(-c4n[nH]c(=O)o4)cc23)cc1` (stereo not drawn), the “%Inh” value was 24%.

On to `CCn1c(-c2nonc2N)nc2cncc(CNC3CCNCC3)c21.Cl` [SB-747651], for which the “%Inh” value was 10%.

Take `C[C@@H](Oc1cc(-n2cnc3cc(-c4cnn(C)c4)ccc32)sc1C(N)=O)c1ccccc1Cl` [GSK580432]: the “%Inh” value came to 0%.

Turning to `CN1CCN(CCNc2nc3cc(Oc4ccc(NC(=O)Nc5cc(C(F)(F)F)ccc5F)cc4)ccc3[nH]2)CC1.Cl.Cl` [GW768504], the “%Inh” value was 6%.

For `CCNCC(Cc1ccccc1)NC(=O)c1cc(Br)c(-c2ccnc3[nH]ccc23)s1.Cl.Cl` (stereo not drawn) [GSK1383280], the “%Inh” value was 0%.

On to `CCCC(=O)Nc1n[nH]c2ncccc12` [SB-601436], for which the “%Inh” value is 0%.

Turning to `COc1cccc(C2=C(Nc3cccc(Cl)c3)C(=O)NC2=O)c1` [SB-341556], the “%Inh” value was 12%.

On to `C[C@@H]1CNc2c(sc3ccc4nc(-c5ccncc5)ccc4c23)C(=O)N1`, for which the “%Inh” value worked out at 0%.

As for `CC(=O)c1c(-c2ccncc2)[nH]c(-c2ccncc2)c1C` [GW493036], the “%Inh” value is 23%.

Turning to `CCN1CCN(CCCC(=O)Nc2n[nH]c3nc(-c4ccc(O)cc4)c(Br)cc23)CC1` [SB-731579], the “%Inh” value is on record as 0%.

As to `O=c1[nH]cc(-c2ccc(O)cc2)c2sc(-c3ccncc3)cc12` [GSK1033723], the “%Inh” value came out at 0%.

On to `COC(=O)c1cccc(NC(=O)NC2CCN(c3ccnc(NCc4ccc(F)cc4)n3)CC2)c1` [GSK1379860], for which the “%Inh” value turned out to be 25%.

Regarding `COc1cc2nccc(Nc3ccc(Oc4ccccc4)cc3)c2cc1OC.Cl` [GI261656], the “%Inh” value is 2%.

With `Cn1ccc2ncnc(Oc3ccc(NC(=O)Nc4cccc(C(F)(F)F)c4)c(Cl)c3)c21`, the “%Inh” value came out at 17%.

For the compound `CNC(=O)c1ccccc1Nc1nc(Nc2cccc(CS(C)(=O)=O)c2)ncc1C.O=CO` [GSK1520489], the “%Inh” value came to 81%.

In the case of `Cc1cccc2c(-c3ccncc3)c(-c3ccc(F)cc3)nn12.Cl` [GW461487], the “%Inh” value was determined as 8%.

On to `Cc1nnc(-c2ccc3occ(-c4ccc(S(C)=O)cc4)c3n2)o1` (stereo not drawn), for which the “%Inh” value is 0%.

Take `OCCn1cc(-c2cnc3nnn(Cc4ccc5ncccc5c4)c3n2)cn1`: the “%Inh” value is listed as 0%.

On to `COC(=O)c1cccc(NC(=O)NC2CCN(c3ccnc(Nc4cc(OC)c(OC)c(OC)c4)n3)C2)c1` (stereo not drawn) [GSK1379767], for which the “%Inh” value amounted to 0%.

With `O=C(Nc1cccc(C(F)(F)F)c1)c1cccc(Oc2ccc3nccn3n2)c1`, the “%Inh” value is listed as 0%.

For `COc1cc2ncn(-c3cc(OCC4CCCCC4)c(C(N)=O)s3)c2cc1OC` [GSK204559], the “%Inh” value turned out to be 0%.

Regarding `Cn1cc(-c2cccc3c(N)c(C(N)=O)nnc23)cn1`, the “%Inh” value was found to be 0%.

`NC(=O)Nc1sc(-c2ccc(F)cc2)cc1C(N)=O` [GW789449]: the “%Inh” value came out at 27%.

Regarding `c1ccc(Oc2ccc(Nc3ccnc4ccc(-c5ccccn5)cc34)cc2)cc1` [GW407034], the “%Inh” value was found to be 10%.

For `Cn1ccc2ncnc(Oc3ccc(NC(=O)Nc4cnn(C(C)(C)C)c4)c(Cl)c3)c21`, the “%Inh” value is 13%.

In the case of `Cc1ccc(Nc2ccnc(Nc3ccc4c(c3)CS(=O)(=O)C4)n2)cc1O.Cl` [GW579362], the “%Inh” value is recorded as 82%.

As for `Cc1ccc(C(=O)Nc2ccc(Oc3ccc4nc(NC(=O)C5CC5)cn4c3)c(F)c2)c(=O)n1-c1ccccc1`, the “%Inh” value is recorded as 16%.

For the compound `CC(C(=O)NC1CCN(c2ccnc(Nc3ccc(F)cc3)n2)C1)c1ccc(Cl)cc1` (stereo not drawn) [GSK1379713], the “%Inh” value worked out at 0%.

As to `COC(=O)Nc1nc2cc(Oc3ccc(NC(=O)Nc4cc(C(F)(F)F)ccc4Cl)cc3)ccc2[nH]1.Cl` [GW697465], the “%Inh” value was 28%.

Take `CCOC(=O)N1CCC(n2cnc(-c3ccc(F)cc3)c2-c2ccnc(N)n2)CC1` [SB-219952]: the “%Inh” value is 23%.

`Cn1ccc2ncnc(Oc3ccc(NC(=O)Nc4cc(C(C)(C)C)on4)c(Cl)c3)c21`: the “%Inh” value is reported as 13%.
